# Compound activity (PubChem)
# POLH inh = qHTS for Inhibitors of Polymerase Eta | Potency, µM (highest dose often 114 µM), for the others: top-dose activity change, negative = inhibition, hits mostly inhibitors | hit rate 1.2% among 390,000 | recombinant Pol eta, fluorescent DNA replication assay | AID 588591, 2011 | DNA polymerase eta (Homo sapiens), Q9Y253; further: potency means the concentration at half of the fitted maximal effect; on the % scale 0 is the no-effect control and ±100 the full control effect
#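 Pol eta (10 nM) was preincubated with compounds for 15 min at room temperature, after which fluorescent replication substrate (50 nM final) was added to start the reaction. Fluorescence was read kinetically at 0 and 10 min.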
# POLB inh = qHTS Assay for Inhibitors of DNA Polymerase Beta; Potency, µM (highest dose often 114 µM), for the others: top-dose activity change, negative = inhibition, actives largely listed as inhibitors; Pol beta primer extension/strand displacement, fluorescence kinetic; hit rate 1.3% among 340,000; P06746; further: potency means the concentration at half of the fitted maximal effect; on the % scale 0 is the no-effect control and ±100 the full control effect
#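 Homogeneous kinetic assay of primer extension and strand displacement by 10 nM Pol beta, preincubated 15 min at room temperature with compound before 50 nM substrate (final) was added. Read at 0 and 10 min; four-parameter Hill fit.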
# Pol kappa inh = qHTS for Inhibitors of Polymerase Kappa. purified Pol kappa, fluorescent DNA synthesis assay, 10 min. AID 588579, 2011. Potency, µM (highest dose often 107 µM), inactives show at the top dose activity, negative = inhibition, hits mostly inhibitors. hit rate 0.53% among 400,000. DNA polymerase kappa (Homo sapiens), Q9UBT6; further: potency means the concentration at half of the fitted maximal effect; on the % scale 0 is the no-effect control and ±100 the full control effect
# Target sequence (Q9UBT6 whole entry, looked up): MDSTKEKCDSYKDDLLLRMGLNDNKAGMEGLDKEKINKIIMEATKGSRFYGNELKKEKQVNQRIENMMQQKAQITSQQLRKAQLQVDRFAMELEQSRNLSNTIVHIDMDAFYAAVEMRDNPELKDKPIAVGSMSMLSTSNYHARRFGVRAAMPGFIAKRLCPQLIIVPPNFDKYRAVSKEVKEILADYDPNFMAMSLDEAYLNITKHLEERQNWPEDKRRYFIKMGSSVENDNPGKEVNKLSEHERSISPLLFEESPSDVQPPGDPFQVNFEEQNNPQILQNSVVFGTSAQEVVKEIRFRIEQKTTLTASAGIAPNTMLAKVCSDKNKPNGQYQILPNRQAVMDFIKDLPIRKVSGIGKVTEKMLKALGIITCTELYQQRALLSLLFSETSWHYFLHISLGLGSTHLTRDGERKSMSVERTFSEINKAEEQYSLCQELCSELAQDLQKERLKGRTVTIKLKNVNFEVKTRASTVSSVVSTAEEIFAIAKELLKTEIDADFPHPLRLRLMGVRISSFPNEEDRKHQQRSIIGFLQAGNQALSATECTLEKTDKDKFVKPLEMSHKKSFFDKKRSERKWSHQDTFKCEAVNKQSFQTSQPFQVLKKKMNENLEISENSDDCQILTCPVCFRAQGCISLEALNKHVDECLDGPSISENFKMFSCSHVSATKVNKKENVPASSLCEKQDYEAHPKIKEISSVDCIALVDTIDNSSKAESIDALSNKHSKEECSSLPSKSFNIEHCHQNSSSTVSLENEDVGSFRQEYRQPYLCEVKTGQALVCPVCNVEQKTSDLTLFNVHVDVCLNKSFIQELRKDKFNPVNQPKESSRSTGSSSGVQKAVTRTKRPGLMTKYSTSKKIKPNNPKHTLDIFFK
#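 Pol kappa 10 nM + cpd, 15 min RT; start w/ substrate 50 nM final; fluorescence kinetic read, 0 and 10 min. Neg ctrl: buffer, no enzyme.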
# WRN helicase inh = qHTS for Inhibitors of WRN Helicase | Bifunctional 3'-5' exonuclease/ATP-dependent helicase WRN (Homo sapiens), Q14191 | WRN helicase unwinding, fluorescent forked duplex, kinetic | Potency, µM (doses to about 114 µM), without a hit: at the top dose activity change, negative = inhibition, usual class: inhibitors | hit rate 0.46% among 360,000; further: potency means the concentration at half of the fitted maximal effect; on the % scale 0 is the no-effect control and ±100 the full control effect; nearly all actives have a fitted effect of over 55% in size
#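 Primary qHTS, 1536-well format. 20 nM WRN + compound, 15 min RT; start with 100 nM forked fluorophore/quencher duplex, 2 mM ATP (final); kinetic read ex 525/em 598 nm.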
# Pol iota inh = qHTS for Inhibitors of Polymerase Iota; Pol iota fluorescent replication assay, 10 min; Potency, µM (top dose mostly 115 µM), for inactives: at the highest dose activity, negative = inhibition, most hits filed as inhibitors; hit rate 1% among 390,000; AID 588590, 2011; further: potency means the concentration at half of the fitted maximal effect
#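 Fluorescent replication assay read twice, at 0 min and 10 min after adding 50 nM (final) substrate. Enzyme (10 nM) and compounds were first incubated 15 min at room temperature; enzyme-free buffer wells were negative controls.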
# PI5P4Ka inh = qHTS for Inhibitors of phosphatidylinositol 5-phosphate 4-kinase (PI5P4K) | Phosphatidylinositol 5-phosphate 4-kinase type-2 alpha (Homo sapiens), P48426 | PI5P4Kalpha enzyme, ADP-Glo luminescence, 60 min; active compounds read low | max response, % | hit rate 1.2% among 330,000 | AID 652105, 2013; active means max response of -50% or lower; inconclusive means between -30% and -50%; inactive means -30% or higher; further: value at the top dose of about 77 µM; on the % scale 0 is the no-effect control and ±100 the full control effect
#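 Reactions run in 0.038 M HEPES pH 7.4, 0.28 mM EGTA, 0.1% CHAPS and 5% DMSO, with PI5P4Kalpha, substrate, compound and 5 microM ATP final, one hour at room temperature. Readout is ADP-Glo luminescence.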
# The depositor's hits bear a star; u = inconclusive; x = no result given; [ ] = remark or other dose. An excerpt weighted towards active compounds, which were near 2.8% of everything screened. Unless noted, the call rests on the fitted dose curve; in most records, active means well fitted curve in the direction sought with a large enough effect; inconclusive means small, poorly fitted or top-dose-only effect, or another doubt; inactive means no such curve, though single readings can be large; an effect the other way counts as inactive or inconclusive.
SMILES,POLH inh,POLB inh,Pol kappa inh,WRN helicase inh,Pol iota inh,PI5P4Ka inh
COc1cc(/C=N/Nc2nn3cnnc3c3ccccc23)ccc1O,u,50.1µM*,-2.4%,u,u,x
Cc1ccc(/C=C(\C#N)C(=O)Nc2ccc(Br)cc2)o1,x,-16.5%,7.5%,x,41.4%,x
COc1cccc(CNC(=O)CSc2n[nH]c(-c3ccccc3Cl)n2)c1,8.3%,25.2%,-6.4%[60.1 µM],x,-11.9%,x
CCCCCCCCN1C(=O)[C@H](CC(=O)NCc2ccc(C)o2)C[C@@]2(C(=O)OC)CCCCC=C12,x,x,x,-14.7%,x,-65.3*
O=C(OCC(=O)N1CCN(C(=O)c2ccco2)CC1)c1ccc(S(=O)(=O)N2CCCCC2)cc1,-3.9%,u,-8.9%,-15.2%,13.8%,2.3
O=C(CC(=O)Nc1ccccc1F)Nc1ccc2nc3n(c(=O)c2c1)CCCCC3,-18.8%,3.7%,-0.9%,x,40.2%,x
CC1CCCC(C)N1C(=O)COC(=O)c1ccc(S(=O)(=O)N(C)c2ccccc2)cc1 (centres undefined),-9.9%,x,-16.6%,-5.1%,8.4%,-0.3
CCN=C1S/C(=C\c2cc(Br)c(O)c(OC)c2)C(=O)N1CC,-9.2%,2.8%,-2.9%,-6.8%,8.9%,-73.1*
CN1CCC(N2CCN(c3cccc(C(F)(F)F)c3)CC2)CC1,-7.6%,1.6%,0.9%,-1.3%,35.5µM*,x
O=c1cc(N2CCOCC2)oc2c(-c3ccccc3)cccc12,-1.8%[57.1 µM],8.0%[57.1 µM],-21.1%[60.1 µM],x,6.0%[58.9 µM],x
Cc1ccc(C(=O)CSc2ncc3c(n2)-c2ccccc2N(Cc2ccc(Cl)cc2)S3(=O)=O)cc1,-14.3%,4.7%,8.4%,x,12.8%,x
Cc1ccc(Cl)cc1N1CCN(C(=O)CSc2cc(=O)n(C)c3ccccc23)CC1,-2.3%,16.4%,-4.8%,x,-5.1%,x
O=C(O)CN1C(=O)/C(=C\c2cccc(OCc3ccccc3F)c2)SC1=S,u,8.9%,-11.7%,-16.1%[57.1 µM],u,-1.2
CCC(C)NC(=O)c1cc2cc3ccc(OC)cc3nc2s1 (centres undefined),u,50.1µM*,u,-11.4%,-15.1%,x
CC1CC1C(=O)OCC(=O)Nc1ncc(Cl)cc1Cl (centres undefined),28.2µM*,x,u,u,14.1µM*,u
C#CCOCCOCCOCCNc1nc(N2CCN(C(=O)Cn3cc(CC(C)O)nn3)CC2)nc(N2CCN(C(=O)[C@H](C)n3cc(CCCN=C(N)N)nn3)CC2)n1 (some centres undefined),-1.7%,-1.5%,-7.0%,-2.0%[11.6 µM],u,-79.9*
Nc1nnc2c(n1)[nH]c1ccccc12,-20.2%,0.3%,-5.0%,x,25.8%,x
CCC12CN3CC(CC)(CN(C1)C3c1cc(Br)ccc1OC)C2=O (centres undefined),-21.5%,25.2%,-0.9%,x,13.1%,x
CC1=Nc2ccccc2/C1=C/c1sc(=S)n(-c2cccc(C(=O)O)c2)c1O,35.5µM*,-22.3%,u,u,u,-55.4*
O=S(=O)(c1ccc(Oc2ccc(-c3nnco3)cc2)nc1)N1CCC(Cc2ccccc2)CC1,44.7µM*,u,-14.6%,4.8%,-5.9%,0.5
N#Cc1c(N)sc(=S)c2c1CCCCC2,12.6µM*,12.6µM*,28.2µM*,20µM*,u,-91.2*
CCCS(=O)(=O)NC(=O)C1(C)CCN(C(=O)c2ccc(C#N)cc2)C1 (centres undefined),x,x,x,-2.1%,x,-1.7
COc1ccc(S(=O)(=O)NCC2CC3C=CC2C3)cc1OC (centres undefined),-8.6%,41.3%,-8.1%,-26.4%,18.9%,-6.8
COC(=O)CCC(=O)OC1(C)C(=O)C2=CN(C3CC3)C(c3ccc(OC)cc3)=CC2=C(Br)C1=O (centres undefined),79.4µM*,x,-23.7%,-8.0%,u,-2.8
O=C(Nc1ccccc1C(=O)NC1CC1)c1ccc([N+](=O)[O-])o1,31.6µM*,x,-35.1%,-34.7%,50.1µM*,u
SMILES,POLH inh,POLB inh,Pol kappa inh,WRN helicase inh,Pol iota inh,PI5P4Ka inh
COc1cccc(Cn2nnc3c(=O)[nH]c(C4CCN(C(=O)c5ccccc5Cl)CC4)nc32)c1,-12.3%,-3.4%,0.0%,x,1.0%,x
C=CCNc1nc(Cl)nc(Nc2cc(Cl)ccc2OC)n1,-6.9%,-17.2%,-10.3%,1.0%,42.7%,-8.4
Cn1c(=O)c2cc(S(=O)(=O)NC(Cc3ccccc3)C(=O)Nc3ccc(F)cc3)ccc2n(C)c1=O (centres undefined),-2.9%,13.5%,-2.1%,x,u,x
O=C(/C=C/c1ccco1)NC(=S)Nc1cccc([N+](=O)[O-])c1,50.1µM*,39.8µM*,u,u,u,u
COc1cccc(CN(C(=O)c2oc3cc(C)ccc3c2C)C2CCS(=O)(=O)C2)c1 (centres undefined),-26.3%,-0.4%,-1.0%,x,22.6%,x
Clc1ccc2nc(Nc3ccccc3Cl)nc(-c3ccccc3)c2c1,x,1.6%,1.2%,x,-1.1%,x
CC(=O)c1ccc(Nc2cc(C)nc3nc(Cc4ccccc4)nn23)cc1,-15.1%,3.8%,-0.2%,x,20.7%,x
Cc1cc(C(=O)O)ccc1-n1c(C)cc(/C=C2\SC(=O)NC2=O)c1C,50.1µM*,u,-27.0%,-6.1%[11.6 µM],u,-57.6*
O=C1Nc2ccc(S(=O)(=O)NCc3ccco3)c3cccc1c23,20µM*,x,-43.2%,-14.5%[11.6 µM],39.8µM*,u
CN(C)CCCn1c(SCC(=O)N2c3ccccc3Sc3ccccc32)nc2ccccc2c1=O,-10.1%,-3.9%[57.1 µM],-7.2%,2.1%,-7.1%,12.8
CCCCCCC[n+]1ccc(/C=C/c2c(C)[nH]c3ccccc23)c2ccccc21,x,x,u,x,79.4µM*,x
O=C(N/N=C/C(Br)=C\c1ccccc1)c1n[nH]c2c1CCC2,-6.5%,1.3%,-1.4%,-31.5%,25.1µM*,x
Cc1sc2ncnc(N3CCN(Cc4ccccc4)CC3)c2c1-c1ccccc1,-23.3%,-0.8%,u,3.4%[11.6 µM],89.1µM*,4.3
CCCC(C(=O)NC(C)(C)C)N(CCN1CCOCC1)C(=O)CNS(=O)(=O)c1ccccc1 (centres undefined),-20.6%,1.1%,-12.8%,-5.0%,-3.6%,-1.3
Cc1sc2nc(SCC(=O)N(C)c3ccccc3)n(C)c(=O)c2c1C,-2.7%,4.7%,-22.9%,-17.0%,-14.4%,9.1
COC1=C/C(=C/c2c(N)n3nc(CC(=O)N4CCCCC4)sc3nc2=O)C=CC1=O,50.1µM*,-1.9%,u,-1.5%,u,-63.9*
COc1ccccc1CNC(=O)CN1C(=O)CSc2c1c(C)nn2-c1ccccc1,-16.8%,-3.8%,-12.6%,x,36.4%,x
O=C(CNC(=O)c1ccc(-c2ccccc2)cc1)OCc1ccc(Br)cc1,22.4µM*,0.7%,-2.4%,-4.7%[57.1 µM],109.9%,2.9
